# Sampled rows, rich in hits. Any-hit rate of the full collection: about 0.97%.
# RecA splice inh: Mtb RecA intein splicing inhibitors, primary screen, biochemical, fluorescence, HTS; cell-free RecA intein splicing; inhibition, % (no concentration beside the values); 290,000 tested, 0.75% active; in the data active means inhibition above about 30%; inconclusive means no clear call, values can overlap the other calls;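 further: 0% = vehicle wells and 100% = reference inhibitor control wells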
# TcdB inh: TcdB glycohydrolase inhibitors, primary screen, biochemical, single point, plate reader; Toxin B (Clostridioides difficile), P18177; 350,000 tested, 0.24% active; TcdB glycohydrolase enzymatic assay; inhibition, % at 9.99 µM; in the data active means inhibition above about 10%
# MazEF act: activators of E. coli MazEF toxin-antitoxin RNase, primary screen, biochemical, fluorescence, uHTS. FAM/BHQ RNA-DNA oligo cleavage fluorescence, 5 h. activation, % at 20 µM. 350,000 tested, 0.32% active. AID 504720, 2011; in the data active means activation above about 50%
# Target sequence (P0AE70 whole entry, looked up): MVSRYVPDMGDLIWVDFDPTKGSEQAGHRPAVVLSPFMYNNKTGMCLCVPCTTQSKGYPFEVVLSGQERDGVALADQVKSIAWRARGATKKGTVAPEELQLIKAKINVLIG
# Mtb betalactam: beta-lactam sensitization of Mtb H37Rv, H37Rv; 330,000 tested, 0.27% active; inhibition, % at 25 µM; M. tuberculosis H37Rv growth with meropenem, percent inhibition; call rule not given here;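 further: growth measured after seven days incubation then overnight dye step; 0% = bacteria only wells and 100% = bacteria with antibiotic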
# Mtb UGM inh: M. tuberculosis UGM enzyme inhibitors, primary screen, biochemical, fluorescence polarization, single point | purified UGM, fluorescence polarization probe displacement | inhibition, % at 10 µM | 320,000 tested, 0.06% active; in the data active means inhibition above about 10%, passing the limit was not always enough; inconclusive means no clear call, values can overlap the other calls
# Rv3671c protease: Rv3671c serine protease inhibitors, primary screen, biochemical, fluorescence polarization, M. tuberculosis H37Rv; inhibition, % at 5.96 µM; 320,000 tested, 0.048% active; in the data active means inhibition above about 38%;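 further: extracellular domain of Rv3671c used as enzyme; 0% = enzyme with DMSO and 100% = no enzyme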
# Target sequence (P9WHR9 whole entry, looked up, the tested form may be a part): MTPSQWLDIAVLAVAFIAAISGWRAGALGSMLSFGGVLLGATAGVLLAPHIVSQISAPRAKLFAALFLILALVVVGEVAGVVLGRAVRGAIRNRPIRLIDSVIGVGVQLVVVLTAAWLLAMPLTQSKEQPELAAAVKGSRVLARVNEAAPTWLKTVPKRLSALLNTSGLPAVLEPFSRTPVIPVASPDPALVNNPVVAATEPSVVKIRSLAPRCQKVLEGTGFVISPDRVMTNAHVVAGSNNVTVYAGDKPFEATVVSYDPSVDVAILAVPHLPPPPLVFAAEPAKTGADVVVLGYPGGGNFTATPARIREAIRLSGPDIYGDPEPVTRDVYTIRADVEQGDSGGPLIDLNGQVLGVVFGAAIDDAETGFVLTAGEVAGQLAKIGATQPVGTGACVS
# The depositor's hits bear a star; ? = inconclusive; . = not tested or not shown; + = active, no number; ! = repeats disagree.
SMILES,RecA splice inh,TcdB inh,MazEF act,Mtb betalactam,Mtb UGM inh,Rv3671c protease
COc1ccc(NC(=O)CSc2nc3c(cc2C#N)CN(C)CC3)cc1,-1,.,16,-3,0,-4
C/C(=C\c1ccco1)C1C(C#N)=C(N)Oc2n[nH]c(-c3ccc(C)cc3)c21 (configuration not stated),21,0,5,-2,-1,-10
S=c1nc(-c2cc(Cl)cc(Cl)c2)[nH][nH]1,1,5,-7,-7,0,5
Cc1ccc(-c2cc(C(F)F)nc(S(C)(=O)=O)n2)cc1,46*,0,10,99,1,-3
O=C(C[C@@H]1C[C@H]2c3cc(NC(=O)Nc4ccccc4F)ccc3O[C@H]2[C@@H](CO)O1)NCc1cc(F)ccc1F,.,-9,.,.,.,.
N#Cc1ccc(N2C(=O)[C@@H]3C(C(=O)c4ccc5ccccc5n4)=NN[C@@H]3C2=O)cc1,1,0,120*,-5,3,-5
COc1ccc(C(=O)/C=C/c2ccc(O)cc2)c2c1CC(O)C(C)(C)O2 (configuration not stated),.,23*,-67,1,.,-3
C/C(=N/NC(=O)c1ccncc1)c1cc2ccc(O)cc2oc1=O,.,-1,+,99,42*,9
O=[N+]([O-])c1c(Nc2cccc(O)c2)cc(Cl)c2nonc12,-5,0,6,96,2,9
O=[N+]([O-])c1ccc(N/N=C/c2ccccc2)c(F)c1,-8,-1,234*,7,-3,-9
O=C(O)CC1NC(=S)N(c2ccccc2)C1=O (configuration not stated),0,.,-10,10,-1,2
Nc1nc(-c2ccc3c(c2)OCCO3)cs1,-2,.,-3,95,1,9
Cc1ccc(C(=O)Nc2ncc([N+](=O)[O-])s2)cc1,25,21*,-5,5,5,-11
CCc1[nH]nc2c1C(c1cccc(OC(=O)N3CCOCC3)c1)C(C#N)=C(N)O2 (configuration not stated),69*,1,-6,11,4,-3
CC(C)NC(=O)N(C)C[C@H]1OCCCC[C@H](C)Oc2ccc(NC(=O)CCC(F)(F)F)cc2C(=O)N([C@@H](C)CO)C[C@H]1C,.,1,.,.,.,.
Cc1ccc(S(=O)(=O)N(C)C[C@@H]2Oc3ncc(-c4cccc(F)c4)cc3C(=O)N([C@H](C)CO)C[C@@H]2C)cc1,.,-1,.,.,.,.
Cc1ccc(S(=O)(=O)N2CCN(CC(=O)NC(=O)NCc3ccccc3)CC2)cc1C,0,1,95*,5,1,2
CN(C)C(=O)c1cccc(-c2ccc3c(c2)[C@H]2[C@H](CCN2C(=O)c2ccncc2)[C@H](CO)N3C)c1,.,1,.,.,.,.
O=[N+]([O-])c1ccc(N2CCOCC2)c2ccncc12,30*,-1,-1,3,-1,-4
CCOC(=O)CSc1nc2cc(C)ccc2cc1C#N,0,.,628*,-5,0,5
COc1ccc(N=Nc2ccc(N)nc2N)cc1,0,0,-11,0,1,10
O=C1c2c(O)ccc(O)c2C(=O)c2c(NCCNCCO)ccc(NCCNCCO)c21,.,17*,-8,25,5,0
Nc1ccc(C(=O)c2ccc3c(c2)OCCO3)cc1N,0,14*,4,-6,2,-15
CCOC(=O)c1c(=O)n(O)c2ccc(OC)cc2[n+]1[O-],.,.,-52,-2,15*,-5
COc1ccc(OCc2cc(-c3ccc(Cl)cc3)no2)cc1,-1,19*,2,0,-1,-4
SMILES,RecA splice inh,TcdB inh,MazEF act,Mtb betalactam,Mtb UGM inh,Rv3671c protease
O=c1c(Cl)c(NCCCO)cnn1-c1nc2ccccc2[nH]1,44*,.,5,85,-3,-2
Cc1ccc(S(=O)(=O)N[C@H]2CC[C@@H](CCn3cc(C4CCCCC4)nn3)O[C@@H]2CO)cc1,.,0,.,.,.,.
CC1(C)N=C(SCC(=O)Nc2ccc(Cl)cc2Cl)C(c2ccccc2)=N1,32*,.,-3,0,3,-4
Cc1noc(C)c1NC(=O)Nc1ccc2c(c1)C(=O)N([C@@H](C)CO)C[C@H](C)[C@H](CN(C)C(=O)Nc1ccc(C(F)(F)F)cc1)OCCCC[C@H](C)O2,.,0,.,.,.,.
COC(=O)Cc1c(C(=O)OC)nnn1-c1ccc(OC)cc1,-2,1,-7,4,-1,7
COc1cccc(N(C(=O)c2snc(C(N)=O)c2N)C(C(=O)NCC2CCCO2)c2cccs2)c1 (configuration not stated),0,1,11,6,-3,2
Cc1[nH]c2ccccc2c1C(=O)/C=C\c1ccccc1Cl,3,.,2,-3,-2,-8
COc1ccccc1S(=O)(=O)N[C@H]1CC[C@H](CCNC(=O)C2CC2)O[C@H]1CO,.,1,.,.,.,.
CCN(CC)CCn1c(=O)n(-c2ccc(Cl)cc2)c(=O)c2c3c(sc21)CN(C)CC3,-5,4,660*,-2,2,1
O=C(CCCN1C(=O)/C(=C\c2ccccc2)SC1=S)Nc1ccc(O)cc1,32*,1,0,13,1,2
FC(F)Sc1ccc(NC(=S)NC(c2ccccc2)c2ccccc2)cc1,12,-1,127*,54,-2,-195
O=c1c(-c2cc3ccccc3o2)[n+]([O-])c2ccccc2n1OCc1ccccn1,-87,.,119*,2,1,-1
C[C@@H]1CN([C@H](C)CO)C(=O)c2cc(C#CCC3CCCC3)cnc2O[C@@H]1CN(C)Cc1ccccn1,.,-7,.,.,.,.
O=C(CCl)N=c1sccn1Cc1ccc(Cl)cc1Cl,44*,0,-4,100,0,2
CCc1nnc(NC(=O)CSc2nc3cc4c(cc3cc2C)OCCO4)s1,0,.,55*,-16,2,-1
O=C(NC1CCCCC1)C(c1ccncc1)N(Cc1ccc(F)cc1)C(=O)c1ccccn1 (configuration not stated),-3,-1,-1,-8,0,6
O=CN(c1ccccc1)c1ccc2ccccc2c1,0,13*,-12,-2,1,-6
O=C(CN1CCN(Cc2ccccc2)CC1)NCc1ccc(Cl)cc1,-1,0,8,-3,2,-6
O=C(Cc1ccncc1)NCC[C@@H]1CC[C@H](NC(=O)C2CCOCC2)[C@@H](CO)O1,.,-1,.,.,.,.
C=CCNC1=C(Cl)C(=O)N(c2cccc(Cl)c2Cl)C1=O,28,.,2,.,1,-2
O=C(C[C@@H]1CC[C@H](NC(=O)c2cccnc2)[C@@H](CO)O1)NCc1ccncn1,.,0,.,.,.,.
CCOC(=O)C(C)Sc1ncnc2c1nnn2-c1ccc(F)cc1 (configuration not stated),37*,.,2,99,2,-9

# Source: PubChem
